Screen size: about 310,000 compounds; about 14,000 (4.5%) showed an effect of 50% or more. Effects have a minus sign here. Many of the other results were omitted from the sample, so strong results are more common in it than they were.
Target: human ether-à-go-go-related gene (hERG) potassium channel (human, UniProt Q12809)
Test: primary screen, population patch clamp on CHO cells stably expressing hERG; higher = less effect of the substance
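Note: peak tail current of the secondary pulse compared with the same well before compound.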

human ether-à-go-go-related gene (hERG) potassium channel, sequence (Q12809 whole entry, looked up): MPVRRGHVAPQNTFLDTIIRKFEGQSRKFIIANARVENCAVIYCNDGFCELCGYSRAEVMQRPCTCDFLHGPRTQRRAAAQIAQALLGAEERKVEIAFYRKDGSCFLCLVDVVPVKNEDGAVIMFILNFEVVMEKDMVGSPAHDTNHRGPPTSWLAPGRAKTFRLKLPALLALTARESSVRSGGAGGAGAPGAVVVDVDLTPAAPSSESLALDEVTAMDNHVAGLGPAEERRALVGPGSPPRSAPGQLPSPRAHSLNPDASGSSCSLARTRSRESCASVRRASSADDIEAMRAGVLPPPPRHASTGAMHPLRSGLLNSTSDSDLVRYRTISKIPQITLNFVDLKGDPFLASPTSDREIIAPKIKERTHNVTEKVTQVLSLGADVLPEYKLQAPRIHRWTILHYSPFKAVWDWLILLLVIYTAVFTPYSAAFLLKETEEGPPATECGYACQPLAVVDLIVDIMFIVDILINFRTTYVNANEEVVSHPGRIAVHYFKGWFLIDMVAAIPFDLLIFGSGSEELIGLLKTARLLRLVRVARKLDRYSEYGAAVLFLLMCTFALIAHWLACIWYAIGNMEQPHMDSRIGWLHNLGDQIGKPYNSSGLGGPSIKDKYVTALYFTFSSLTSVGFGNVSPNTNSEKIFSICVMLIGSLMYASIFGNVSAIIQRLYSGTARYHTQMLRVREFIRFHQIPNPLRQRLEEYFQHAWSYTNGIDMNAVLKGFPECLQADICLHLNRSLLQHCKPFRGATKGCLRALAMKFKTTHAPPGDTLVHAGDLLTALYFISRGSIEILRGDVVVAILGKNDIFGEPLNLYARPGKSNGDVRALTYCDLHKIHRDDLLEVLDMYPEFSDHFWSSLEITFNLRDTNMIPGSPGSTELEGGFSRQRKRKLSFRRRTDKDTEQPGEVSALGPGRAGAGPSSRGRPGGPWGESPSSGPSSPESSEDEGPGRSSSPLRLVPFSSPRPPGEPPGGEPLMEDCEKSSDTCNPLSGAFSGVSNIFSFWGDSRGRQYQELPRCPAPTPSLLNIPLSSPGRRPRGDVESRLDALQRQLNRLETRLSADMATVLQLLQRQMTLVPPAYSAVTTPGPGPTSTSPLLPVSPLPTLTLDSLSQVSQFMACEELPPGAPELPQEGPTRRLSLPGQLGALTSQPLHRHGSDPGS

SMILES	hERG current change (%, negative = inhibition) at 10uM [%]
C=CCOC(=O)C1=C[C@@H](c2coc3ccccc3c2=O)C[C@@H](OCc2ccc(CO)cc2)O1	-40.9
Cc1ccc2nc(N3C(=O)C(O)=C(C(=O)c4ccc(C)o4)C3c3ccco3)sc2c1 (stereo not drawn)	12.8
CCn1cc(C(=O)NCC2CCCO2)c(=O)c2cc(S(=O)(=O)N3CCC(C)CC3)ccc21 (stereo not drawn)	-28.1
NC(N)=Nc1nc(-c2ccccc2)c2cc(F)ccc2n1	-66.2
Cc1ccc2c(c1)N(CCC(=O)NCCCN1CCCC1)C(=O)C(C)O2 (stereo not drawn)	22.4
COc1ccc(/C=N/NC(=O)c2cccnc2)cc1O	11.1
CCn1ccnc1CN(C)Cc1nc(Cc2cccc(C(F)(F)F)c2)no1	-60.8
Cc1ccc(/C=N/NC(=O)c2cc(C)oc2C)cc1	4.58
COc1ccc(OC)c(CN2CCN(Cc3cc(OC)c(OC)c(OC)c3)CC2)c1	9.45
O=C1CSC(c2ccccc2)N1CCc1ccccc1 (stereo not drawn)	1.82
CCCCC[C@H]1CN(CCc2ccccc2)C(=O)[C@@H]1CC(=O)NCc1ccc(OC)cc1	-61.8
O=C(CSc1nnc(CNC(=O)c2ccccc2)o1)NCc1ccco1	-0.224
Cc1oc2cc3oc(=O)c(CCC(=O)N4C[C@H]5C[C@@H](C4)c4cccc(=O)n4C5)c(C)c3cc2c1C	-54
COc1ccc(-c2nnc3ccc(SCC(=O)N4CCCC4)nn23)cc1	-15.2
COc1ccc(Nc2nnc(-c3ccc(C)cc3)c3ccccc23)cc1C(=O)N1CCCCC1	-33.7
Nc1c2c(nc3ccn(-c4ccccc4)c(=O)c13)CCCCC2	-58.8
CN1CCC(N(C)C(=S)Nc2ccc(F)cc2)CC1	21.3
COc1ccc2oc(C(=O)OCC(=O)N3CC(C)CC(C)C3)c(C)c2c1 (stereo not drawn)	-56.1
c1ccc(OCCCc2nc(-c3ccccn3)no2)cc1	-0.0161
O=C(NC12CC3CC(CC(C3)C1)C2)C12CC3CC(C1)CC(n1cnc(Cl)n1)(C3)C2	2.42
O=C(COC(=O)c1ccccc1C(=O)c1ccccc1)NCCc1ccccc1	-64.8
N#Cc1ccc(Nc2nc(-c3ccc(O)cc3O)cs2)cc1C(F)(F)F	11.9
COC(=O)C1=C(C(=O)OC)C(c2cc(Br)ccc2O)c2sc(=O)[nH]c2S1 (stereo not drawn)	-47.6

SMILES	hERG current change (%, negative = inhibition) at 10uM [%]
COC(=O)CNc1nc(Cl)nc(Nc2ccc(C)cc2)n1	18.3
c1csc(-c2nc3ccccn3c2NC2CCCCC2)c1	8.81
CCCC1=C(C(=O)OCC)C(c2ccc(F)cc2)n2ncnc2N1 (stereo not drawn)	-21.3
COc1ccc(Cl)cc1NC(=S)NC(=O)c1ccco1	-31.5
Cc1ccc(S(=O)(=O)N2CCN(C(=O)COC(=O)c3ccccc3Cl)CC2)c(C)c1	-12.5
COc1cc(C(=O)NCC2(N(C)C)CCCCC2)ccc1OCc1ccccc1	-59.7
O=C(COc1ccccc1)N1CCN(S(=O)(=O)c2ccc(Cl)cc2)CC1	-2.27
Cl.NS(=O)(=O)c1ccc(CCNC/C=C/c2ccccc2)cc1	-48.7
COc1ccc(O[C@H]2C=C[C@@H](c3ccccc3)O[C@@H]2CO/N=C(\C)CCN2CCc3nc(-c4ccccc4)c(-c4ccccc4)cc3C2)cc1	6.94
CCc1nc(SCC(=O)NCCc2ccccc2)n[nH]1	-3.42
N#CC(c1ccccc1)N(CCCCl)C(=O)c1ccccc1 (stereo not drawn)	-18.9
COC(=O)c1[nH]c2ccc(Br)cc2c1NC(=O)CN1CCCc2ccccc21	-4.4
NC(=O)C1CCN(CC(=O)Nc2cc(Cl)ccc2Oc2ccccc2)CC1	-67
O=C1C2C3C=CC(C3)C2C(=O)N1c1cccc2ccccc12 (stereo not drawn)	18.7
CC1(C)Cc2c(C#N)c(NCCN3CCOCC3)nc(-c3ccccc3)c2CO1	-17.1
O=C(NCCS(=O)(=O)N1CCN(c2ccccc2F)CC1)c1cccc(Br)c1	2.34
CC(OC(=O)c1ccncc1)C(=O)Nc1cccc(Cl)c1 (stereo not drawn)	-23.2
CCc1cc(=O)oc2cc(OCC(=O)N3C[C@H]4C[C@@H](C3)c3cccc(=O)n3C4)c(Cl)cc12	-3.61
COCc1cc(=O)[nH]c(Sc2c(-c3ccccc3)c3ccc(Cl)cc3[nH]c2=O)n1	20.4
Cc1ccc(C(=O)O)cc1NC(=S)NCCc1ccccc1	0.261
O=C(COC(=O)C1CC2CCCC(C1)C2=O)NC(=O)c1ccc(OC(F)F)cc1 (stereo not drawn)	23.2
Oc1ccc(CN2CCc3ccccc3C2)c2cccnc12	-48.8
CCc1cc2c(=O)n(-c3ccccc3)cnc2s1	5.13

SMILES	hERG current change (%, negative = inhibition) at 10uM [%]
CC(C)CCNC(=O)CCn1nc(-c2ccccc2)ccc1=O	-46.8
CC(C)(C)C(=O)Nc1cc(NC(=O)C(C)(C)C)cc(C(=O)NNC(=O)c2ccncc2)c1	16.5
COc1ccc(CNC(=O)Cn2cc([N+](=O)[O-])cn2)cc1	16.1
O=C(COC(=O)c1ccc(Br)cc1)Nc1cccnc1Cl	-3.51
Cc1ccc(-c2ccc(=O)n(CCC(=O)NCCN3CCCCC3C)n2)cc1 (stereo not drawn)	-58.7
CC(=O)Nc1ccc(NC(=O)c2ccc(COc3ccccc3Br)o2)cc1	17.1
Cn1c(CCN2CCOCC2)nc2cc(NC(=O)COc3ccccc3)ccc21	-15.1
O=C(Cn1cc2c(n1)CCCCC2)NC1CCN(Cc2ccccc2)CC1	-58.5
Cl.O=C1c2cccc3cccc(c23)C(=O)N1CC1CCN(CC(O)COCc2ccc3c(c2)OCO3)CC1 (stereo not drawn)	-75.3
COc1ccc(CCN2C(=O)CSC2c2cccc([N+](=O)[O-])c2)cc1OC (stereo not drawn)	-3.39
Clc1ccccc1OCCCCN1CCCC1	-29.6
CCCCNc1c2c(nc3c(-c4ccccc4)c(C)nn13)CCC2	-3.59
Cc1ccc(-c2[nH]c3ccccc3c2SCCN)cc1	-27.6
O=C(c1ccc(Cl)cc1)C1CCCN(Cc2cccn2-c2cccnc2)C1 (stereo not drawn)	-42
C=CCn1c(SCc2ccc(C(=O)NCCO)cc2)nc2sc(C)c(C)c2c1=O	-61.6
Cc1ccc2nc(NCc3ccccc3)c(C=NCc3cccnc3)c(=O)n2c1	3.39
O=C(Cc1ccccc1)N1CCCC(c2nc(-c3ccc(S(=O)(=O)N4CCCC4)cc3)no2)C1 (stereo not drawn)	-9.11
CCOc1ccc(-n2c(=O)[nH]cc(C(=O)N3CCCc4ccccc43)c2=O)cc1	-9.75
CCOC(=O)c1ccc2nc(NC(NC(C)=O)(C(=O)OC)C(F)(F)F)sc2c1 (stereo not drawn)	13.6
CCOC(=O)N1CCC(NC(=O)c2cc(C(=O)Nc3ccc(S(=O)(=O)N4CCCCC4)cc3)ccc2CO)CC1	34.2
O.c1ccc2c(CN3CCN(C4CCCCC4)CC3)c[nH]c2c1	-18.2
COc1ccc(-c2[nH]ncc2CN2CCN(c3ccccn3)CC2)c(OC)c1	-31.5
CCOCCCN(C(=O)c1snc(C(N)=O)c1N)C(C(=O)NC1CCCC1)c1ccc(OC)cc1 (stereo not drawn)	-60.5

SMILES	hERG current change (%, negative = inhibition) at 10uM [%]
COc1cccc(CN2CCN(Cc3cc(OC)c(OC)cc3[N+](=O)[O-])CC2)c1.O=C(O)C(=O)O	-46.3
CC(=O)Nc1ccc(NC(=O)CSc2nnc(-c3ccco3)o2)cc1	7.81
CN1CCN(CC(=O)Nc2cc(N(C)C)nc3ccccc23)CC1.Cl	8.25
CCCCn1nc(C(=O)N(CC)CC(=O)Nc2c(F)cccc2F)c2ccccc2c1=O	-7.72
COc1ccc(C(=O)N/C(=C\c2cn(S(=O)(=O)N(C)C)c3ccccc23)C(=O)NCCCn2ccnc2)cc1	1.07
CCOc1cc(/C=N/NC(=O)CN2CCCCC2)ccc1OCc1cccc(Cl)c1	-45.3
Cc1cc(C(=O)Nc2ccccc2C)n(-c2ccccc2)n1	16.5
CCOc1ccc2nc(N(CCN(C)C)C(=O)c3ccc4c(c3)CCCC4)sc2c1.Cl	-1.63
CS(=O)(=O)CCC(C(=O)OCc1ccc(Br)cc1)N1C(=O)c2ccccc2C1=O (stereo not drawn)	-0.0845
O=C(CN1CCOCC1)Nc1ccc(N2CCN(c3ccccc3)CC2)c(F)c1	2.59
CCOC(=O)CCc1c(C)nc(SCc2ccc(C(=O)O)cc2)c(C#N)c1C	-11.7
Cc1ccc(C)c(NC(=S)NCc2ccccc2)c1	13.8
CCOc1ccccc1N(CC(=O)NCCOC)C(=O)CCC(=O)Nc1ccccn1	19.6
CCOc1cc(/C=C2\C(=O)N(c3nc(-c4ccc(Br)cc4)cs3)N=C2c2ccccc2)ccc1O	4.44
COc1cc(/C=C/c2ccc3cccc(OC)c3n2)c(O)c([N+](=O)[O-])c1	9.97
COc1ccc(CN(CC(=O)NCc2ccccc2)C(=O)CCC(=O)Nc2cc(C)ccn2)cc1	-17.2
O=C(NCC(=O)N1CCN(c2ccc(C(F)(F)F)cn2)CC1)c1ccc(Br)o1	-71.8
COc1ccc(N2CCN(C(=O)c3ccc(CS(=O)(=O)c4ccccc4C)o3)CC2)cc1	-21.5
CCOC(=O)C1CCN(S(=O)(=O)c2ccc(CN3C(=O)c4cccnc4C3=O)cc2)CC1	-9.61
Cc1ccccc1NC(=O)C1CCCN(C(=O)NCc2ccccc2)C1 (stereo not drawn)	1.82
O=C(Nc1ccc(F)cc1)C1CCN(C(=O)c2ccc([N+](=O)[O-])cc2)CC1	-4.16
